Results filed as inconclusive are left out. Activity calls are given as the source filed them. Calls follow the shape of the full dose curve.

The nature of experiment [1]: Cytotoxicity counterscreen for inhibitors of SARS-CoV-2 cell entry (AID 1645845). Also: nearly all actives have a fitted effect of over 50% in size. The conditions noted are these: cell viability (SARS-CoV-2 entry assay cells); series mostly up to 57.1 µM. The procedure, abridged:
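After a 15 min room-temperature ATPLite 1step step, luminescence reflected ATP remaining in HEK293-ACE2 cells exposed to compound for 1 h plus 48 h at 37 C, with percent activity set by cell and no-cell controls.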
Background: A counterscreen serves to expose hits that act by an unwanted route or on another target.

The nature of experiment [2]: Primary qHTS to identify inhibitors of SARS-CoV-2 cell entry (AID 1645846). Also: nearly all actives have a fitted effect of over 45% in size. The conditions noted are these: SARS-CoV-2 pseudovirus cell entry assay, luminescence; activity change, negative = inhibition: at 57.1 µM (top of the series) unless noted; series mostly up to 57.1 µM. In a few lines:
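Inhibition of spike-mediated entry was scored in human ACE2-transfected Expi293F cells. Particles were MLV-pseudotyped with Wuhan-Hu-1 S carrying a 19-aa C-terminal deletion; signal was luciferase after two days, scaled between spike PP and fusion-protein-free PP.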
A general note: qHTS replaces the single test concentration by a dilution series.
Potency is read from the fitted curve at half-maximal effect.

On to `CCCCCCc1ccc(O)cc1O`, for which the Potency entry in experiment [1] was “inactive”. Also, the activity change, negative = inhibition in experiment [2] is -11.8%.

With `CCN(CC)C(=O)Nc1ccc(OCC(O)CNC(C)(C)C)c(C(C)=O)c1` (configuration not stated), in experiment [1], the Potency entry is “inactive”. For the same compound, the activity change, negative = inhibition in experiment [2] was -2.7%.

On to `CC(C)(C)C(=O)OCOC(=O)[C@@H]1N2C(=O)[C@@H](NC(=O)[C@H](N)c3ccccc3)[C@H]2SC1(C)C`, for which the Potency result in experiment [1] is “inactive”. In experiment [2], the activity change, negative = inhibition is -12.4%.

Turning to `CCCCNc1ccc(C(=O)OCCN(C)C)cc1`, the Potency result in experiment [1] and in experiment [2] was “inactive” throughout.

On to `Cn1c(=O)c2c(ncn2CC2OCCO2)n(C)c1=O`, for which the Potency result in experiment [1] is “inactive”. For the same compound, in experiment [2], the activity change, negative = inhibition was -5.86%.

Regarding `CCCCOc1ccc(OCCCN2CCOCC2)cc1`, the Potency result in experiment [1] and in experiment [2] was “inactive” throughout.

On to `CCCCC1(COC(=O)CCC(=O)O)C(=O)N(c2ccccc2)N(c2ccccc2)C1=O`, for which the Potency entry in experiment [1] and in experiment [2] was “inactive” each time.

For the compound `CC1(C)[C@H](C(=O)O)N2C(=O)C[C@H]2S1(=O)=O`, the Potency result in experiment [1] and in experiment [2] was “inactive” throughout.

Turning to `Nc1ccc(C(=O)NCC(=O)O)cc1`, the Potency result in experiment [1] is “inactive”. Besides, in experiment [2], the activity change, negative = inhibition turned out to be 4.24%.

For the compound `CCCc1ncc(C[n+]2ccccc2C)c(N)n1`, the Potency result in experiment [1] is “inactive”. Besides, the activity change, negative = inhibition in experiment [2] came out at 0.0229%.

As to `Nc1ccc(N=Nc2ccccc2)c(N)n1`, the Potency result in experiment [1] and in experiment [2] was “inactive” throughout.

Turning to `CCCCCCCCCCCCCCCCCCOCC(O)CO` (configuration not stated), in experiment [1], the Potency entry is “inactive”. Besides, in experiment [2], the activity change, negative = inhibition turned out to be 2.2%.

`Cc1cccc(C)c1NC(=O)C(C)N` (configuration not stated): in experiment [1], the Potency result is “inactive”. Further, the activity change, negative = inhibition in experiment [2] was found to be 4.4%.

With `CCCN(CCC)C(=O)C(CCC(=O)OCCCN1CCN(CCOC(=O)Cc2c(C)n(C(=O)c3ccc(Cl)cc3)c3ccc(OC)cc23)CC1)NC(=O)c1ccccc1` (configuration not stated), the Potency result in experiment [1] was “inactive”. The Potency in experiment [2] was 28.2 µM (active).

For `CC(C)C(=O)Nc1cccc(C2CN3CCSC3=N2)c1` (configuration not stated), the Potency entry in experiment [1] is “inactive”. Also, in experiment [2], the activity change, negative = inhibition is -6.4%.

Consider `CC(C(=O)O)c1ccc2c(c1)Cc1cccnc1O2` (configuration not stated), for which the Potency entry in experiment [1] is “inactive”. In experiment [2], the activity change, negative = inhibition was -13.6%.

Take `CC(COc1ccccc1)NC(C)C(O)c1ccc(O)cc1` (configuration not stated): the Potency result in experiment [1] and in experiment [2] was “inactive” in each case.

Consider `O=C(OCC(O)CO)c1ccccc1Nc1ccnc2c(C(F)(F)F)cccc12` (configuration not stated), for which the Potency entry in experiment [1] and in experiment [2] was “inactive” each time.

`Cc1c(C(=O)NN2CCCCC2)nn(-c2ccc(Cl)cc2Cl)c1-c1ccc(Cl)cc1`: in experiment [1], the Potency entry is “inactive”. Moreover, in experiment [2], the activity change, negative = inhibition is -26.4%.

As to `CNC(=O)c1cnn(-c2nc(N)c3ncn([C@@H]4O[C@H](CO)[C@@H](O)[C@H]4O)c3n2)c1`, the Potency entry in experiment [1] and in experiment [2] was “inactive” each time.

On to `C[C@H]1C[C@H]2[C@@H]3CCC4=CC(=O)C=C[C@]4(C)[C@@]3(Cl)[C@@H](O)C[C@]2(C)[C@@]1(O)C(=O)CO`, for which the Potency result in experiment [1] and in experiment [2] was “inactive” in each case.

For the compound `CC(=C(CCOC(=O)C(C)C)SSC(CCOC(=O)C(C)C)=C(C)N(C=O)Cc1cnc(C)nc1N)N(C=O)Cc1cnc(C)nc1N`, the Potency entry in experiment [1] and in experiment [2] was “inactive” throughout.

With `CC[N+](CC)(CC)CCOC(=O)C(C1CCCC1)C1CCCC1`, the Potency entry in experiment [1] is “inactive”. In addition, in experiment [2], the activity change, negative = inhibition was -6.21%.

Consider `CC1=C(C)C(=O)C(C(CCCCCC(=O)O)c2ccccc2)=C(C)C1=O` (configuration not stated), for which the Potency result in experiment [1] and in experiment [2] was “inactive” in each case.

For the compound `CC(=O)[C@@]1(O)CC[C@H]2[C@@H]3C[C@H](C)C4=CC(=O)CC[C@]4(C)[C@H]3CC[C@@]21C`, the Potency entry in experiment [1] and in experiment [2] was “inactive” each time.

`C[N+](C)(C)CCCCCCCCCC[N+](C)(C)C`: the Potency result in experiment [1] is “inactive”. Also, in experiment [2], the activity change, negative = inhibition is -5.17%.

As to `CCCCC(=O)O[C@]1(C(=O)CO)CC[C@H]2[C@@H]3CCC4=CC(=O)CC[C@]4(C)[C@H]3[C@@H](O)C[C@@]21C`, the Potency entry in experiment [1] and in experiment [2] was “inactive” each time.

In the case of `CNC(=O)Oc1ccc2c(c1)[C@]1(C)CCN(C)[C@@H]1N2C`, the Potency entry in experiment [1] and in experiment [2] was “inactive” in each case.

As for `CC(=O)O[C@H]1C[C@@H]2CC[C@@H]3[C@H](CC[C@@]4(C)[C@H]3C[C@H]([N+]3(C)CCCCC3)[C@@H]4OC(C)=O)[C@@]2(C)C[C@@H]1N1CCCCC1`, the Potency entry in experiment [1] was “inactive”. Besides, the activity change, negative = inhibition in experiment [2] is -7.24%.

Consider `O=C1OC(c2ccc(O)cc2)(c2ccc(O)cc2)c2ccccc21`, for which the Potency result in experiment [1] and in experiment [2] was “inactive” in each case.

Consider `Nc1ccn([C@H]2CC[C@@H](CO)O2)c(=O)n1`, for which the Potency result in experiment [1] and in experiment [2] was “inactive” throughout.

Regarding `O=C1c2ccccc2C(=O)C1c1ccccc1`, the Potency entry in experiment [1] and in experiment [2] was “inactive” in each case.

With `CCN1C(=O)c2ccccc2C1Nc1ccc(OCCN2CCCCC2)cc1` (configuration not stated), the Potency result in experiment [1] is “inactive”. Also, the activity change, negative = inhibition in experiment [2] came out at 0.117%.

In the case of `Cc1[nH]c(C)c(Cl)c(=O)c1Cl`, the Potency entry in experiment [1] and in experiment [2] was “inactive” each time.

For `CCCCN(CCN(CCCC)C(=O)N1CCOCC1)C(=O)N1CCOCC1`, the Potency entry in experiment [1] and in experiment [2] was “inactive” each time.

On to `C[C@H](CCC(=O)O)[C@H]1CC[C@H]2[C@@H]3C(=O)C[C@@H]4CC(=O)CC[C@]4(C)[C@H]3CC(=O)[C@]12C`, for which the Potency result in experiment [1] and in experiment [2] was “inactive” throughout.

Turning to `CC(=O)N(CC(O)CN(C(C)=O)c1c(I)c(C(=O)NCC(O)CO)c(I)c(C(=O)NCC(O)CO)c1I)c1c(I)c(C(=O)NCC(O)CO)c(I)c(C(=O)NCC(O)CO)c1I` (configuration not stated), the Potency entry in experiment [1] and in experiment [2] was “inactive” throughout.

Take `C[C@@H]1C[C@H]2[C@@H]3CCC4=CC(=O)C=C[C@]4(C)[C@@]3(F)[C@@H](O)C[C@]2(C)[C@H]1C(=O)CO`: the Potency entry in experiment [1] and in experiment [2] was “inactive” in each case.

`CN(C)C(=S)SC(=S)N(C)C`: the Potency was 3.55 µM (active) in experiment [1] and 1 µM (active) in experiment [2].

Consider `CN(CCCN1c2ccccc2CCc2ccccc21)CC(=O)c1ccc(Cl)cc1`, for which, in experiment [1], the Potency entry was “inactive”. Also, the activity change, negative = inhibition in experiment [2] was -5.87%.

For `CSc1ccc(C(=O)c2[nH]c(=O)[nH]c2C)cc1`, the Potency result in experiment [1] and in experiment [2] was “inactive” in each case.

For the origin of these results see PubChem BioAssay (NCATS).
